# Experimental data as given in article PMC7862700, “An all-to-all approach to the identification of sequence-specific readers for epigenetic DNA modifications on cytosine”.
# Experiments:
# Assay in all cases: DAPPL (digital affinity profiling via proximity ligation, sequencing); 10 mM Tris-HCl pH 7.5, 50 mM NaCl, 1 mM DTT, 4% glycerol, room temperature, 30 min; GST-TFs on glutathione beads, 16-mer random dsDNA library, 0.1% formaldehyde crosslink after washing; high values mean tight binding
# Conditions in all cases: protein: recombinant; tags: N-terminal GST; dsDNA, one strand shown
# FLI1 = molecular target: T1, FLI1 (Homo sapiens, UniProt Q01543 1-452)
# T1 sequence: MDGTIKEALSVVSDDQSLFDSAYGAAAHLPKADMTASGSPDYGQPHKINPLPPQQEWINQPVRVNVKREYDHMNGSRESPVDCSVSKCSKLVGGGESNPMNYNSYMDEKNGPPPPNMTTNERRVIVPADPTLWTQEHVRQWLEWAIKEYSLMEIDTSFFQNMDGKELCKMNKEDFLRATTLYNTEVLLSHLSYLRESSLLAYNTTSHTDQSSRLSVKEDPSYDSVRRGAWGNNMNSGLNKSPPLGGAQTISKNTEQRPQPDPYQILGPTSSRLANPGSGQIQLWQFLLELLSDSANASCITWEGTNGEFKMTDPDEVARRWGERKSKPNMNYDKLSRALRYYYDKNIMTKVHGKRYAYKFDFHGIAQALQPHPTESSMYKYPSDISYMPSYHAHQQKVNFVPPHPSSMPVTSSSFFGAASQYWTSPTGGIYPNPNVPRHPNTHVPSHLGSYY
# In short: (§1)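 Binding signal is defined as a hexamer's read frequency for one factor over its frequency for the tag-only sample. To obtain reads, GST-fused human transcription factors were expressed in yeast, captured on glutathione beads, barcoded with DNA and pooled with that sample. Pools met 200 nmole of a 16-mer random double-stranded DNA library in Tris/NaCl/DTT/glycerol buffer for 30 min at room temperature before washing, 0.1% formaldehyde crosslinking, proximity ligation (BsaI/T4 ligase, 1 h, 37 °C), PCR and Illumina NextSeq500 sequencing.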
# ELF1 = ELF1 (Homo sapiens, UniProt P32519 1-619)
# In short: as §1
# SPIB = SPIB (Homo sapiens, UniProt Q01892 1-262)
# In short: as §1
# ELF3 = molecular target: T2, ELF3 (Homo sapiens, UniProt P78545 1-371)
# T2 sequence: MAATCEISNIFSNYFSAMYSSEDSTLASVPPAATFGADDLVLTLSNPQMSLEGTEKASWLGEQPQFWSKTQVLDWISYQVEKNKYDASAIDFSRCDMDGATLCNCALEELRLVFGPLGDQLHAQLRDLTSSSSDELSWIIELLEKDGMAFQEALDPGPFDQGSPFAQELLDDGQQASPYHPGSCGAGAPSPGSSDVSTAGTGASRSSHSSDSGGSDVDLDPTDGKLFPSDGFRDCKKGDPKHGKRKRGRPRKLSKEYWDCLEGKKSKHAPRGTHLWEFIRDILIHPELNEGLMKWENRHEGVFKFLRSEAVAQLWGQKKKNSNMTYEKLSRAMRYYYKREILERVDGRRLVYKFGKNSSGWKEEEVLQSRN
# In short: as §1
# ETV1 = ETV1 (Homo sapiens, UniProt P50549 1-477)
# In short: as §1
# ERF = molecular target: T3, ERF (Homo sapiens, UniProt P50548 1-548)
# T3 sequence: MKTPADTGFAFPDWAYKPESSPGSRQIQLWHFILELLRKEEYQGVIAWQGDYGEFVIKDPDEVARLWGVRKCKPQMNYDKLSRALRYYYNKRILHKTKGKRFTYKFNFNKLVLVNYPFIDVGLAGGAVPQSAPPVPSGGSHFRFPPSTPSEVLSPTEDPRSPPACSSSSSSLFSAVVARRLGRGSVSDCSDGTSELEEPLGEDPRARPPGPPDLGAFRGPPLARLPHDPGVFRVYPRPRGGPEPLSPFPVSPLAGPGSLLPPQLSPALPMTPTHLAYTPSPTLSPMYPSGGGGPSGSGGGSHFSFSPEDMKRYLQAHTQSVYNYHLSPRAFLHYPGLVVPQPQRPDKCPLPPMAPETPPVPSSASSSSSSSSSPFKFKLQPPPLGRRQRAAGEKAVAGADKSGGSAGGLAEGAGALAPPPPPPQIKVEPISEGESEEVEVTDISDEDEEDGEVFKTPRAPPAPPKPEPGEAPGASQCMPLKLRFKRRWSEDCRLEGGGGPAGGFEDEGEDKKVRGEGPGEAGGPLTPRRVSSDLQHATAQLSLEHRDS
# In short: as §1
# ETV3L = molecular target: T4, ETV3L (Homo sapiens, UniProt Q6ZN32 1-361)
# T4 sequence: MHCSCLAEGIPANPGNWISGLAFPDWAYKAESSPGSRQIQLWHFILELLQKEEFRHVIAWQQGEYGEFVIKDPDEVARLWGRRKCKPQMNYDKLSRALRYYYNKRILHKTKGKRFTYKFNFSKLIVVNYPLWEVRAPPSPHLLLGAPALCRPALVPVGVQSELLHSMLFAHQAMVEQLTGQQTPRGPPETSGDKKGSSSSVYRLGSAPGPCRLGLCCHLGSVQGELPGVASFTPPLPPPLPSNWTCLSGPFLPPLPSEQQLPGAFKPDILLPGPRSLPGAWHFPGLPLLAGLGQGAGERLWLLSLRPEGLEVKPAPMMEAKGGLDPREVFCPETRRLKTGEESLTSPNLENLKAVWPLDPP
# In short: as §1
# ETS2 = molecular target: T5, ETS2 (Homo sapiens, UniProt P15036 1-469)
# T5 sequence: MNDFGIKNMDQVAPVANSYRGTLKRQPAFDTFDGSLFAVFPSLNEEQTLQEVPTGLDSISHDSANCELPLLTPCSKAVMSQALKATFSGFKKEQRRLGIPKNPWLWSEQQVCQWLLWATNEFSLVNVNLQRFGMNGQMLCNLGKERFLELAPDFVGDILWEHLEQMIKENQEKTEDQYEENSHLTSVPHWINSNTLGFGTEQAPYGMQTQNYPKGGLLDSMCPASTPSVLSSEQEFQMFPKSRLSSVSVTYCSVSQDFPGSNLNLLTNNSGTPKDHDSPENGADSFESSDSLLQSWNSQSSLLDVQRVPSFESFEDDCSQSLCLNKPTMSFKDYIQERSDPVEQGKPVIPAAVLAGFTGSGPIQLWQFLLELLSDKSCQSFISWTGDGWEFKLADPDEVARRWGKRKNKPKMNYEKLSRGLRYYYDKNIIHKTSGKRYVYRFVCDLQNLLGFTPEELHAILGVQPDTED
# In short: as §1
# SPDEF = molecular target: T6, SPDEF (Homo sapiens, UniProt O95238 1-335)
# T6 sequence: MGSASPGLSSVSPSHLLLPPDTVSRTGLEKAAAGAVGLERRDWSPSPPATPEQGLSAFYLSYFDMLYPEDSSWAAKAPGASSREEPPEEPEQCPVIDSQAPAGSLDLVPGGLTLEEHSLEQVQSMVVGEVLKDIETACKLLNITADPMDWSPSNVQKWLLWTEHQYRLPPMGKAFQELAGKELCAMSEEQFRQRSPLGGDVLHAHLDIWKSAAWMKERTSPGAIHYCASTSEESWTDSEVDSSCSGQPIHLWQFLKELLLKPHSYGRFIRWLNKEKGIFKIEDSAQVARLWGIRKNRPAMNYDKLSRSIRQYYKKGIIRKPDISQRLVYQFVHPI
# In short: as §1
# ETV7 = molecular target: T7, ETV7 (Homo sapiens, UniProt Q9Y603 1-341)
# T7 sequence: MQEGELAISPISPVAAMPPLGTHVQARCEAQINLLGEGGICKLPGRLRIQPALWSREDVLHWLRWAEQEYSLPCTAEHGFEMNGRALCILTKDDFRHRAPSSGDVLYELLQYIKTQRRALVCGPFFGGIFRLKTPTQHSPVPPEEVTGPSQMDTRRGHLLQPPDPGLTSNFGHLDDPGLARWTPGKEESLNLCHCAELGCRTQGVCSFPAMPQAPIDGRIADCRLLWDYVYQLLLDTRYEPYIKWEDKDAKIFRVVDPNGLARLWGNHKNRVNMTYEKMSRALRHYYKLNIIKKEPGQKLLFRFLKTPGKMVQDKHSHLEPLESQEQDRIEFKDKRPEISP
# In short: as §1
# ELF5 = molecular target: T8, ELF5 (Homo sapiens, UniProt Q9UKW6-2 1-255)
# T8 sequence: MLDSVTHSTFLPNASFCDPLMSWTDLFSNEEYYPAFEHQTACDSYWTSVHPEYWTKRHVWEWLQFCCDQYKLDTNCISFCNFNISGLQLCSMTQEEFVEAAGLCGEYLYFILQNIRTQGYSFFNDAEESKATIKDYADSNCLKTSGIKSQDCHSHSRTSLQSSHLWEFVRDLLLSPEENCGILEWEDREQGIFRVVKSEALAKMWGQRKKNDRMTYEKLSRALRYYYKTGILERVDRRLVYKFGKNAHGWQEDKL
# In short: as §1
# SPIB, sequence (Q01892 whole entry): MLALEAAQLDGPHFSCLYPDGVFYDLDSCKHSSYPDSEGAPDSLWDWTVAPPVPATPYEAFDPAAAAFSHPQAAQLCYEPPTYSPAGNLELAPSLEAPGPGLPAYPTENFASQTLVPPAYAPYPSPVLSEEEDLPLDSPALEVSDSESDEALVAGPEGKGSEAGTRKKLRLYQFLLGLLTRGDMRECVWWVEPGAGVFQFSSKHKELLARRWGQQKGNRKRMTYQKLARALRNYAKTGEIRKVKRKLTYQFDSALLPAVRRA
# ETV1, sequence (P50549 whole entry): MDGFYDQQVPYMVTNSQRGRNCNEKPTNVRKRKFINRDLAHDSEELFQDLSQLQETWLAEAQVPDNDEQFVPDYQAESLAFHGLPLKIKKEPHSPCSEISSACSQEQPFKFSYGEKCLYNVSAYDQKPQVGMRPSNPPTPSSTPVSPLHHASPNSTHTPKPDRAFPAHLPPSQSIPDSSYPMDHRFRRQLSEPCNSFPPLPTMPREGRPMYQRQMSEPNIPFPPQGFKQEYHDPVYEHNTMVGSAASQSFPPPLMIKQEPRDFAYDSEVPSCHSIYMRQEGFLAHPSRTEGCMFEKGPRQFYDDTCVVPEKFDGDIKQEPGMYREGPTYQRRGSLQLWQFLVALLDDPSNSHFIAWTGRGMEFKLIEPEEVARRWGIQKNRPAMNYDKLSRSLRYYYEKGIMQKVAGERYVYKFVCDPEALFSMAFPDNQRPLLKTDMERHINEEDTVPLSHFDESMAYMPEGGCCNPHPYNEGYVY
# ELF1, sequence (P32519 whole entry): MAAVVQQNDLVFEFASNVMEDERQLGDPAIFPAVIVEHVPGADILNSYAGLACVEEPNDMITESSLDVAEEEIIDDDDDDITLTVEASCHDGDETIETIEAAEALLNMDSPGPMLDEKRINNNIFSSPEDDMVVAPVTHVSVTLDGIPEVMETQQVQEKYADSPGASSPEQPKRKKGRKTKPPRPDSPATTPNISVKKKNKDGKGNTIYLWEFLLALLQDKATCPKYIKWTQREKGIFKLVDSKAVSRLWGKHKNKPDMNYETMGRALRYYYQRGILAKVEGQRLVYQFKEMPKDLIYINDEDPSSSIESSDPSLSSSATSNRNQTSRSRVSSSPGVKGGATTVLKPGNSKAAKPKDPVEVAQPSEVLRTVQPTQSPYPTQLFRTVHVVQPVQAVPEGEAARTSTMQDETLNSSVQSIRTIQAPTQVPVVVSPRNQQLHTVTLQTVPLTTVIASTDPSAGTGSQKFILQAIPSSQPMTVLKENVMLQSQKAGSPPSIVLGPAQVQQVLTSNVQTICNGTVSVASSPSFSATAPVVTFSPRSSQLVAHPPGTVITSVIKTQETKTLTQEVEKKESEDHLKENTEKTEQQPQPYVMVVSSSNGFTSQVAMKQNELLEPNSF
sequence,measurement,setting,value
GGATGG,binding signal,FLI1,"1.02 fold enrichment (6-mer frequency, TF over GST control)"
same,binding signal,ELF1,"1.05 fold enrichment (6-mer frequency, TF over GST control)"
same,binding signal,SPIB,"1.03 fold enrichment (6-mer frequency, TF over GST control)"
same,binding signal,ELF3,"1.13 fold enrichment (6-mer frequency, TF over GST control)"
same,binding signal,ETV1,"1.13 fold enrichment (6-mer frequency, TF over GST control)"
same,binding signal,ERF,"1.05 fold enrichment (6-mer frequency, TF over GST control)"
same,binding signal,ETV3L,"1.08 fold enrichment (6-mer frequency, TF over GST control)"
same,binding signal,ETS2,"1.03 fold enrichment (6-mer frequency, TF over GST control)"
same,binding signal,SPDEF,"1.09 fold enrichment (6-mer frequency, TF over GST control)"
same,binding signal,ETV7,"1.06 fold enrichment (6-mer frequency, TF over GST control)"
same,binding signal,ELF5,"1.03 fold enrichment (6-mer frequency, TF over GST control)"
